We go through 18 compounds from PubChem BioAssay (Tox21).

Where “and” joins values, the source holds several entries; their conditions need not be identical. Equal values may be shown once. The source holds several records for some structures; these can differ, active in one and inactive in another. Calls of active or inactive are those of the source. Unless noted, calls come from the whole dose curve; as a rule, active = well fitted curve in the direction sought with a large enough effect in the repeat runs; inconclusive = weak or mixed curves; inactive = no such curve, though single readings can be large; an effect the other way counts as inactive or inconclusive.

Assay [1] in a line: qHTS assay to identify small molecule antagonists of the glucocorticoid receptor (GR) signaling pathway - cell viability counter screen (AID 720693). Note: nearly all actives have a fitted effect of over 55% in size.
Assay [2] can be described thus: qHTS assay for identifying genotoxic compounds that show differential cytotoxicity against isogenic chicken DT40 cell lines with known DNA damage response pathways - wild type cell line (AID 743012). Note: nearly all actives have a fitted effect of over 60% in size. Note: potency is the fitted concentration of half-maximal effect. Put shortly: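 300 wt DT40 cells/well; cpd (DMSO) pintool-transferred after ~0.5 h at 37 C/5% CO2; 40 h incubation; CellTiter-Glo added, 30 min RT; luminescence read.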
For orientation: Quantitative high-throughput screening tests each substance at several concentrations.

A short description of assay [3]: qHTS assay for identifying genotoxic compounds that show differential cytotoxicity against isogenic chicken DT40 cell lines with known DNA damage response pathways - Rev3 mutant cell line (AID 743014). Note: nearly all actives have a fitted effect of over 55% in size. Note: potency is the fitted concentration of half-maximal effect.
A short description of assay [4]: qHTS assay for identifying genotoxic compounds that show differential cytotoxicity against isogenic chicken DT40 cell lines with known DNA damage response pathways - Rad54/Ku70 mutant cell line (AID 743015). Note: nearly all actives have a fitted effect of over 60% in size. Note: potency is the fitted concentration of half-maximal effect.
The nature of assay [5]: qHTS assay to identify small molecule antagonists of the androgen receptor (AR) signaling pathway - cell viability counter screen (AID 743033; note: nearly all actives have a fitted effect of over 45% in size).
Assay [6] in a line: qHTS assay to identify small molecule antagonists of the thyroid receptor (TR) signaling pathway - cell viability counter screen (AID 743064). Note: nearly all actives have a fitted effect of over 50% in size. Put shortly:
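CellTiter-Fluor readout, 30 min at 37 °C/5% CO2, following 23.5 h incubation of GH3.TRE-Luc cells with test compound and 1 nM T3 (final).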

Assay [7] concerns thyroid hormone receptor (rat, GH3 cells). The experiment in a line: qHTS assay to identify small molecule agonists of the thyroid receptor (TR) signaling pathway (AID 743066; calls by dose curve).
The target of assay [8] is Estrogen receptor (Homo sapiens) (UniProt P03372). The experiment in a line: qHTS assay to identify small molecule antagonists of the estrogen receptor alpha (ER-alpha) signaling pathway (AID 743069; active = well fitted curve in the direction sought with a large enough effect in the signal ratio in the repeat runs, not every such curve was filed as active; inconclusive = weak or mixed curves, or effect the other way; inactive = no such curve, though single readings can be large or run the other way; the % refers to the signal ratio). Put shortly: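 Screening used a UAS-driven beta-lactamase reporter integrated into HEK293 cells expressing ER-alpha, stimulated with 17beta-estradiol alongside test compounds over 18 hr at 37C; signal came from LiveBLAzer B/G FRET fluorescence.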
Estrogen receptor (Homo sapiens), sequence (P03372 whole entry, looked up): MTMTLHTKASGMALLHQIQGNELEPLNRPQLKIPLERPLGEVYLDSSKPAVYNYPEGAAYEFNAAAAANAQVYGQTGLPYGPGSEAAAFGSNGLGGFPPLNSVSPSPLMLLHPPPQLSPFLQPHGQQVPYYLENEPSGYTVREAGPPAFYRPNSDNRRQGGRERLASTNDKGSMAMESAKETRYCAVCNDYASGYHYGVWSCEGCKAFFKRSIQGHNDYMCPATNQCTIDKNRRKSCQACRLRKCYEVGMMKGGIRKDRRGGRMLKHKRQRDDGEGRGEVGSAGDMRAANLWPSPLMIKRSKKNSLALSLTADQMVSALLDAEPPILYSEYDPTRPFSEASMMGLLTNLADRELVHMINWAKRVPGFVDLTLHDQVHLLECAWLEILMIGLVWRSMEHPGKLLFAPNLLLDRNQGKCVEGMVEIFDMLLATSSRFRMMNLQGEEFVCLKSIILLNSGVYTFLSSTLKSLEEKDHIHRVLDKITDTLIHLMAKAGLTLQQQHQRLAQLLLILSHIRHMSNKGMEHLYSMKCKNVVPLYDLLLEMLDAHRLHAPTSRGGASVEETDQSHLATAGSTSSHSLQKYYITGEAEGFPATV

The nature of assay [9]: qHTS assay to identify small molecule antagonists of the estrogen receptor alpha (ER-alpha) signaling pathway - cell viability counter screen (AID 743074; calls by dose curve; note: nearly all actives have a fitted effect of over 45% in size; note: potency is the fitted concentration of half-maximal effect).
Assay [10] addresses Estrogen receptor (Homo sapiens) (UniProt P03372). The experiment in a line: qHTS assay to identify small molecule agonists of the estrogen receptor alpha (ER-alpha) signaling pathway (AID 743075; calls by dose curve; note: potency is the fitted concentration of half-maximal effect).
For assay [11] the target is unchanged. In words: qHTS assay to identify small molecule agonists of the estrogen receptor alpha (ER-alpha) signaling pathway using the BG1 cell line (AID 743079). Note: nearly all actives have a fitted effect of over 20% in size. Note: potency is the fitted concentration of half-maximal effect. Conditions: BG1Luc4E2 cells, ERE-luciferase agonist, 22 h; activation: at 70.3 µM (top of the series).
A short description of assay [12]: qHTS assay to identify small molecule antagonists of the estrogen receptor alpha (ER-alpha) signaling pathway using the BG1 cell line (AID 743080; calls by dose curve;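 note: BG1 cells stimulated with 17beta-estradiol alongside compound; nearly all actives have a fitted effect of over 25% in size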). A digest of the protocol:
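Luciferase inhibition measured with ONE-Glo after 30 min at RT in BG1Luc4E2 cells given test compounds and 17beta-estradiol for 21.5 h at 37 C; CellTiter-Fluor viability read in the same wells beforehand.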

Assay [13] has as its target Aromatase (Homo sapiens) (UniProt P11511). The experiment in a line: qHTS assay to identify aromatase inhibitors (AID 743083). Note: nearly all actives have a fitted effect of over 55% in size. Note: potency is the fitted concentration of half-maximal effect.
Assay [14] can be described thus: qHTS assay to identify small molecule antagonists of the androgen receptor (AR) signaling pathway using the MDA cell line - cell viability counter screen (AID 743041; note: nearly all actives have a fitted effect of over 45% in size). Put shortly:
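qHTS viability read-out; MDA-kb2 AR-luc; R1881-stimulated; 16 h exposure at 37C, 0% CO2; CellTiter-Fluor, 30 min; fluorescence intensity.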

Assay [15] can be described thus: qHTS assay to identify small molecule antagonists of the thyroid receptor (TR) signaling pathway (AID 743065). Note: nearly all actives have a fitted effect of over 55% in size. Note: potency is the fitted concentration of half-maximal effect. A digest of the protocol:
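GH3.TRE-Luc rat pituitary cells carrying two TR response elements driving luciferase were plated for 4 h, given compound plus 1 nM T3 (final), and incubated 23.5 h at 37 C. ONE-Glo luminescence measured reporter inhibition; CellTiter-Fluor fluorescence tracked cytotoxicity.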

Assay [16] is described as follows: qHTS assay to identify small molecule antagonists of the estrogen receptor alpha (ER-alpha) signaling pathway using the BG1 cell line - cell viability counter screen (AID 743081).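 Note: compound given together with 17beta-estradiol as the ER stimulus; nearly all actives have a fitted effect of over 45% in size.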
For assay [17], the target named is Androgen receptor (Homo sapiens) (UniProt P10275). In words: qHTS assay to identify small molecule antagonists of the androgen receptor (AR) signaling pathway (AID 743035; active = well fitted inhibition curve with a large enough effect in the signal ratio in the repeat runs, not every such curve was filed as active; inconclusive = weak or mixed curves, or effect the other way; inactive = no such curve, though single readings can be large or run the other way; the % refers to the signal ratio). Put shortly:
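In this cell-based reporter screen, compounds were tested in concentration series against R1881-activated HEK293 cells expressing beta-lactamase under UAS control; after 16 h at 37C, FRET substrate was added and fluorescence read 2 h later.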

For assay [18] the target is unchanged. The experiment in a line: qHTS assay to identify small molecule agonists of the androgen receptor (AR) signaling pathway (AID 743036; active = well fitted activation curve with a large enough effect in the signal ratio in the repeat runs, with a control signal flat, not every such curve was filed as active; inconclusive = weak or mixed curves, or effect the other way; inactive = no such curve, though single readings can be large or run the other way; the % refers to the signal ratio). A digest of the protocol:
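Following a 4 h settling period, AR-UAS-bla HEK293 cells were dosed with compounds for 16 h at 37C. A 2 h room-temperature incubation with LiveBLAzer B/G FRET substrate preceded the fluorescence measurement.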

Assay [19] shares this target. The experiment in a line: qHTS assay to identify small molecule antagonists of the androgen receptor (AR) signaling pathway using the MDA cell line (AID 743042; note: nearly all actives have a fitted effect of over 55% in size; note: potency is the fitted concentration of half-maximal effect). A digest of the protocol: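 MDA-kb2 cells (human breast carcinoma, stably carrying an MMTV-luciferase reporter responsive to AR and GR) were plated at 3,000 cells/well and preincubated 5 hr at 37C, then given compound plus R1881 agonist for 16 h. ONE-Glo luminescence was read.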

Aromatase (Homo sapiens), sequence (P11511 whole entry, looked up): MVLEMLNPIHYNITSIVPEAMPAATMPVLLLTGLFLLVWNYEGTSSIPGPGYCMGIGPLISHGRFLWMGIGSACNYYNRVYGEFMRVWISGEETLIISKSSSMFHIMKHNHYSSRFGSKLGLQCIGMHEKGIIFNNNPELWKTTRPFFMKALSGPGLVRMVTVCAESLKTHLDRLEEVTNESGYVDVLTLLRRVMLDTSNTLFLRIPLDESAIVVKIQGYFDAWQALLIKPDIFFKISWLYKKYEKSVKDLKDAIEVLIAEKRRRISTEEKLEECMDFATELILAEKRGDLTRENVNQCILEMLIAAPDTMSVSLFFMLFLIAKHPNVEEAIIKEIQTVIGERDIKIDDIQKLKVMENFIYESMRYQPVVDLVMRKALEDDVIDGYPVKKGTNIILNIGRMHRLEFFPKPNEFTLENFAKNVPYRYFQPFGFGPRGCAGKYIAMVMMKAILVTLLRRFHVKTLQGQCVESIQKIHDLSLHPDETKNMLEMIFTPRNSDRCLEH
Androgen receptor (Homo sapiens), sequence (P10275 whole entry, looked up): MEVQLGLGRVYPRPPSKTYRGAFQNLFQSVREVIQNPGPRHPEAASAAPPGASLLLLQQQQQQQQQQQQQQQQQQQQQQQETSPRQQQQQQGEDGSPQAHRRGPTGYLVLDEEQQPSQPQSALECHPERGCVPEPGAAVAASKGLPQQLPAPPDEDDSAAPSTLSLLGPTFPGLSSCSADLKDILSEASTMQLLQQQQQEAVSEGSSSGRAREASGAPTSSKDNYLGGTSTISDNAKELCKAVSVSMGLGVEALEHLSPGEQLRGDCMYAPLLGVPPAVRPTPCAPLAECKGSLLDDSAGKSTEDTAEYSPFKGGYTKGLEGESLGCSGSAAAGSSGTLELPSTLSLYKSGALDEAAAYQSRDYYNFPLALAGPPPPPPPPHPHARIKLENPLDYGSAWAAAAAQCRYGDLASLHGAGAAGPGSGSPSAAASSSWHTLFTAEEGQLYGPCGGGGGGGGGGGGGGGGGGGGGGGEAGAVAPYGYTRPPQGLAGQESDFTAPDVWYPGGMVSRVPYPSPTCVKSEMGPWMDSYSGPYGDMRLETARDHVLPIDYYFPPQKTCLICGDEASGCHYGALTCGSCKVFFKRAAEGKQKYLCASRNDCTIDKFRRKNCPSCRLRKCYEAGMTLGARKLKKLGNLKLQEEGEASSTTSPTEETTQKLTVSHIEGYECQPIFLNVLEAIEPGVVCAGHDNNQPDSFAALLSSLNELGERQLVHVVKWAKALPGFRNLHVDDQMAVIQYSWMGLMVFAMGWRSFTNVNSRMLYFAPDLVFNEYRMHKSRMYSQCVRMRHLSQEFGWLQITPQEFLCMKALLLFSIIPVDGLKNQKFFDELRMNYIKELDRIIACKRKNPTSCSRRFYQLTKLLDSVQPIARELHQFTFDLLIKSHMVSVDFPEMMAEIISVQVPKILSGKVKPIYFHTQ

Turning to `CC1CN(c2cc3c(cc2F)c(=O)c(C(=O)O)cn3-c2ccc(F)cc2F)CCN1` (configuration not stated), the Potency entry in assay [1], in assay [2], in assay [3], in assay [4], in assay [5] and in assay [6] was “inactive” throughout. Moreover, the Potency result in [8], in assay [9], in assay [10], in [11], in assay [12] and in assay [13] was “inactive” in each case. Moreover, the result in [7] was inactive.
As to `CO[C@H]1O[C@H](CO)[C@@H](O)[C@H](O)[C@H]1O`, the Potency result in assay [1], in [2], in [3], in [4], in assay [5] and in assay [14] was “inactive” throughout. The Potency entry in assay [15], in assay [9], in assay [16] and in [13] was “inactive” in each case. Moreover, the outcome in [7] was inactive.
For `CCCCN(CCCC)CCCOC(=O)c1ccc(N)cc1`, the Potency result in assay [1], in assay [5], in assay [6], in assay [9] and in assay [13] was “inactive” throughout. For the same compound, the figures for the Potency in assay [2], in assay [3] and in assay [4] were 4.52 µM (active), 2.27 µM (active) and 4.52 µM (active), respectively. The result in assay [7] was inactive.
As for `CN1C(=O)CC(C)(c2ccccc2)C1=O` (configuration not stated), the Potency entry in [1], in assay [2], in [3], in assay [4], in assay [5] and in assay [6] was “inactive” in each case. Besides, the Potency entry in assay [15], in assay [8], in assay [9], in assay [10], in assay [11] and in assay [16] was “inactive” in each case. The Potency entry in assay [13] is “inactive”. For the same compound, the result in assay [7] was inactive.
Take `CC1=C(C=O)C(C)(C)CCC1`: the Potency result in [1], in assay [2], in assay [3], in assay [4], in assay [5] and in [6] was “inactive” throughout. The Potency result in assay [8], in assay [9], in assay [10], in assay [11], in [12] and in [16] was “inactive” in each case. Besides, in [13], the Potency result is “inactive”. Besides, the compound was called inactive in assay [7].
In the case of `Cc1cc(O)c(C(C)C)cc1Cl`, the Potency result in [1], in [2], in assay [5], in [8], in [10] and in [11] was “inactive” in each case. In addition, the Potency entry in assay [12], in [16] and in assay [13] was “inactive” in each case. The Potency entry in [3] is “inactive and 61.1 µM (active)”; in assay [4], “inactive and 48.6 µM (active)”; in [9], “inactive and 49 µM (active)”. Besides, the result in assay [7] was inactive.
Consider `CCCC1C(CC)=CC(CC)=CN1c1ccccc1` (configuration not stated), for which the Potency entry in assay [1], in [5], in [6], in assay [9] and in [13] was “inactive” each time. The Potency is 2.73 µM (active) in [2], 2.17 µM (active) in assay [3] and 1.93 µM (active) in assay [4]. For the same compound, the outcome in assay [7] was inactive.
On to `CC(C)C(=O)O`, for which the Potency result in assay [1], in assay [2], in assay [3], in [4], in assay [5] and in assay [15] was “inactive” throughout. The Potency result in [8], in assay [9], in [10], in assay [16] and in [13] was “inactive” each time. Besides, the compound was classed as inactive in [7].
Take `O=C(O)Cc1ccc(-c2ccccc2)cc1`: the Potency entry in assay [1], in assay [2], in assay [3], in assay [4], in assay [17] and in [18] was “inactive” each time. Also, the Potency entry in [14], in [19], in [6], in [15], in assay [8] and in [9] was “inactive” in each case. In addition, the Potency entry in assay [10], in [11], in assay [12], in [16] and in assay [13] was “inactive” in each case. Also, in assay [7], the result was inactive.
Take `O=C(N/N=C/c1ccc([N+](=O)[O-])o1)c1ccc(O)cc1`: the Potency result in assay [1], in [5], in assay [6], in assay [9] and in assay [10] was “inactive” each time. Further, the Potency in assay [2] is 4.52 µM (active); in [3], 4.03 µM (active); in assay [4] it was 4.52 µM (active); in [19] it was 4.52 µM (active); in assay [13] it was 10.1 µM (active). Further, the compound was called inactive in assay [7].
Regarding `CN1CCCN=C1/C=C/c1cccs1`, the Potency entry in assay [1], in assay [2], in [3], in assay [4], in assay [5] and in assay [8] was “inactive” throughout. Besides, the Potency result in assay [12], in [16] and in assay [13] was “inactive” throughout. Besides, the figures for the Potency in assay [10] and in assay [11] were 23.9 µM [inconclusive] (active) and 7.5 µM (active), respectively.
For `C1COCO1`, the Potency result in assay [1], in [2], in assay [3], in [4], in assay [5] and in [6] was “inactive” each time. Also, the Potency result in [15], in [8], in [10], in assay [11], in [12] and in [16] was “inactive” throughout. Besides, the Potency result in assay [13] was “inactive”. In addition, in assay [7], the result was inactive.
For the compound `COC(OC)(C(=O)c1ccccc1)c1ccccc1`, the Potency result in [1], in [5], in [14], in assay [6], in assay [8] and in [9] was “inactive” throughout. Also, the Potency result in assay [16] and in assay [13] was “inactive” in each case. Further, the Potency is 54.4 µM (active) in assay [2]; 15.3 µM (active) in assay [3]; 48.5 µM (active) in assay [4]; 0.0123 µM [inconclusive] (active) in [10]; 4.32 µM (active) in assay [11]. Also, in [7], the call was inactive.
On to `N#C/C(=C1/SC[C@@H](c2ccc(Cl)cc2Cl)S1)n1ccnc1`, for which the Potency entry in [1], in [5], in [14], in [9] and in assay [16] was “inactive” throughout. The Potency is 21.1 µM (active) and 13.3 µM (active) and 26.6 µM (active) in assay [2]; 26.6 µM (active) and 29.8 µM (active) in assay [3]; 26.6 µM (active) and 23.7 µM (active) and 33.5 µM (active) in assay [4]; 21.1 µM (active) and 13.3 µM (active) in [15]. Moreover, the outcome in assay [7] was inactive.
Turning to `CCOC(=O)c1ccccc1OC`, the Potency result in [1], in [2], in [3], in [4], in assay [5] and in [15] was “inactive” each time. Further, the Potency result in [9], in assay [16] and in [13] was “inactive” throughout. The compound was called inactive in [7].
As for `C=CC(C)(O)CCCC(C)CCCC(C)CCCC(C)C` (configuration not stated), the Potency entry in assay [1], in assay [2], in assay [3], in [4], in assay [5] and in assay [14] was “inactive” throughout. The Potency entry in assay [15], in assay [8], in assay [9], in assay [10], in [11] and in assay [12] was “inactive” each time. Further, the Potency entry in assay [16] and in assay [13] was “inactive” throughout.
As to `CCCCOC(=O)CCS`, the Potency result in assay [1], in assay [2], in assay [3], in assay [4], in assay [5] and in assay [14] was “inactive” each time. Also, the Potency entry in [6], in assay [8], in assay [9], in [10] and in [16] was “inactive” each time.
On to `COC(=O)[C@@H]1CC2=CC(=O)CC[C@]2(C)[C@@]23O[C@@H]2C[C@@]2(C)[C@@H](CC[C@@]24CCC(=O)O4)[C@H]13`, for which the Potency entry in assay [1], in [2], in assay [3], in assay [4], in assay [5] and in assay [14] was “inactive” in each case. For the same compound, the Potency result in [6], in [8], in assay [9], in [10], in [11] and in [16] was “inactive” each time. Besides, the Potency result in assay [13] is “inactive”. Besides, the compound was classed as inactive in assay [7].
